Source: PubChem BioAssay
Shown are actives, neighbours in structure and some others; about 19% of the full set was active somewhere.
DT40 TDP1 no CPT: qHTS for Inhibitors of human tyrosyl-DNA phosphodiesterase 1 (TDP1): qHTS in cells in absence of CPT; DT40 Tdp1-/- hTDP1 cells, no CPT, ATP luminescence, 48 h; Potency, µM (doses to about 46.2 µM), for the others: top-dose activity change, negative = growth inhibition, most hits filed as inhibitors; 420,000 compounds, 15% hits; further: potency means the concentration at half of the fitted maximal effect; nearly all actives have a fitted effect of over 55% in size
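Growth of hTDP1-complemented DT40 Tdp1-knockout cells is measured by ATP luminescence after at least 48 hr compound exposure at 37 °C, with DMSO substituting for the 20 nM CPT used in the parallel screen.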
HT1080 IDH1KD tx: qHTS for induction of synthetic lethality in tumor cells producing 2HG: qHTS for the HT-1080-IDH1KD cell line; Potency, µM (series often up to 46.1 µM), inactives show top-dose activity, negative = toxicity, usual class: cytotoxic; HT-1080 IDH1 knockdown viability, ATP luminescence, 48 h; AID 686971, 2013; 360,000 compounds, 2% hits;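 further: potency means the concentration at half of the fitted maximal effect; 0% = DMSO wells and -100% = cell-free medium wells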
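Cytotoxicity counter-line: IDH1KD HT-1080, 48 h, CellTiter-Glo. Curves classed by r2, magnitude and activity.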
HT1080NT lethal: qHTS for induction of synthetic lethality in tumor cells producing 2HG: qHTS for the HT-1080-NT fibrosarcoma cell line | 360,000 compounds, 1.6% hits | HT-1080-NT fibrosarcoma viability, CellTiter-Glo ATP luminescence, 48 h | Potency, µM (series often up to 46.1 µM), without a hit: at the highest dose activity, negative = less viability, hits mostly cytotoxic | AID 686970, 2013;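 further: NT is the 2HG producing partner of a matched IDH1 knockdown line; potency means the concentration at half of the fitted maximal effect; 0% = DMSO-treated cells and -100% = media-only wells without cells; nearly all actives have a fitted effect of over 55% in size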
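Toxicity toward the 2HG-producing NT line was scored as %Activity, normalised to DMSO and no-cell wells, from CellTiter-Glo luminescence after 48 hours' treatment.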
IL1B secr inh: qHTS for Inhibitors of Inflammasome Signaling: IL-1-beta AlphaLISA Primary Screen; THP-1 LPS/ATP IL-1B secretion, AlphaLISA, 16 h; stronger effect = lower value; activity change, % at 57.5 µM; 360,000 compounds, 4.7% hits; in the data active means activity change below about -50%; inconclusive means mostly about -30% to -49%
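Secreted IL-1B measured by AlphaLISA bead assay after 16 h compound exposure of THP-1 cells; compounds (final up to 57.5 uM) added 1 h before LPS (250 ng/mL) and ATP (1.25 mM) stimulation; lower signal means less secretion.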
DT40 TDP1 CPT: qHTS for Inhibitors of human tyrosyl-DNA phosphodiesterase 1 (TDP1): qHTS in cells in presence of CPT; Potency, µM (doses to about 46.2 µM), for the others: at the top dose activity change, negative = growth inhibition, hits mostly inhibitors; 420,000 compounds, 12% hits; chicken DT40 Tdp1-/-;hTDP1 cells + 20 nM CPT, ATP luminescence, 48 h; further: potency means the concentration at half of the fitted maximal effect; nearly all actives have a fitted effect of over 55% in size
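Chicken DT40 Tdp1-/- cells complemented with human TDP1, 400 cells/well, exposed to compounds plus 20 nM camptothecin for at least 48 h at 37 C; viability read as ATP content by CellTiter-Glo luminescence.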
Active calls of the source: *; i = inactive; ? = inconclusive; . = no result given; ! = not confirmed by another sample; [ ] = another dose, or the depositor's remark. Unless noted, the call rests on the fitted dose curve; in most records, active means well fitted curve in the direction sought with a large enough effect; inconclusive means small, poorly fitted or top-dose-only effect, or another doubt; inactive means no such curve, though single readings can be large; an effect the other way counts as inactive or inconclusive. Unless noted, on the % scale 0 is the no-effect control and ±100 the full control effect.

SMILES | DT40 TDP1 no CPT | HT1080 IDH1KD tx | HT1080NT lethal | IL1B secr inh | DT40 TDP1 CPT
COCCC1CCCCN1C(=O)c1cc(COc2ccc(C)nc2)on1 (configuration not stated) | 23µM* | -10% | 21µM* | ? | 21µM*
O=C(NCc1ccco1)C1CC(=O)N(c2ccc(O)cc2)C1 (configuration not stated) | 26µM* | 11% | 10% | 15 | 21µM*
COc1cccc(C(=O)Nc2cccc(C(=O)OCc3cc(=O)n4nc(C5CC5)sc4n3)c2)c1 | 3.7µM* | . | . | . | ?
Cc1ccc(OCC(=O)NNC(=O)C2CCN(c3ncnc4sc(C)c(C)c34)CC2)cc1 | ? | -16% | -18% | -17 | ?
COc1ccc(NC(=O)c2ccc3ccccc3n2)cc1S(=O)(=O)N1CCCCC1 | 16µM* | -12% | 1% | ? | 21µM*
CCC(=O)N1CCc2cc(Br)cc(S(=O)(=O)CCC(=O)NCCc3cccc(C)c3)c21 | 23µM* | . | . | . | 16µM*
CC1=NNC(=O)/C1=C\c1cn(-c2ccccc2)nc1-c1ccccc1 | 4.1µM* | 13µM* | 16µM* | -104* | 5.8µM*
COc1cc(C(=O)Nc2ccc3oc(-c4cccnc4)nc3c2)cc(OC)c1OC | 21µM* | 14% | -4% | -3 | 5.6µM*
S=c1[nH]ncn2c1cc1oc3ccccc3c12 | -5% | 26% | 19% | -16 | -4%
CCCN(CCC)CCNc1c(N2CCN(C(=O)OCC)CC2)c(=O)c1=O | -7% | -1% | 5% | 0 | 7%
O=C(N/N=C/c1ccc(Br)s1)c1cccc([N+](=O)[O-])c1 | ? | ? | -4% | -4 | ?
COc1ccccc1NC(=O)CSc1ccc(-c2ccccn2)nn1 | ? | ? | -3% | i | ?
CCC(C)c1ccc(S(=O)(=O)N2CCN(c3ccccn3)CC2)cc1 (configuration not stated) | -24% | 2% | 1% | 4 | -12%
COCCNC(=O)C1CCCN(C(=O)COc2ccc(C(C)(C)C)cc2)CC1 (configuration not stated) | ? | 22% | 20% | 5 | -21%
Cc1ccc(S(=O)(=O)Nc2c(C)cc(C)nc2Cl)cc1 | -5% | -6% | -1% | 12 | -15%
O=C(OCn1ncc(Cl)c(Cl)c1=O)c1ccc(C(F)(F)F)cc1 | 5.8µM* | ? | ? | -99* | 2.9µM*
COc1cc2cc(C(=O)Nc3ccc4c(c3)OCCO4)[nH]c2cc1OC | ? | 18% | 10% | -10 | 18%
COc1ccc(-c2cnc(C)o2)cc1S(=O)(=O)Nc1ccc(F)cc1F | -22% | . | . | . | 1%
CC1Cc2ccccc2N1S(=O)(=O)c1cccc(C(=O)NC2CC2)c1 (configuration not stated) | 13µM* | ? | ? | -1 | 18µM*
COc1ccccc1-c1cc(NCc2cccc(C)c2)ncn1 | 18µM* | . | . | . | 13µM*
CC(OC(=O)COc1ccccc1[N+](=O)[O-])C(=O)Nc1ccc(N2CCOCC2)cc1 (configuration not stated) | 5% | 11% | 0% | 7 | 0%
CC1CC(C)CN(c2ncc3c(n2)CC(c2ccccc2Cl)CC3=O)C1 (configuration not stated) | 21µM* | 9% | 7% | -9 | ?
O=C(CNC(=O)C1CCCCC1)OCCOc1ccccc1 | -20% | . | . | . | -2%
CCOc1cc(C(=O)NCCc2csc(-c3ccc(C)cc3)n2)cc(OCC)c1OCC | 16µM* | . | . | . | ?
COc1ccc(/C=N/NC(=O)c2cccc3ccccc23)c(OC)c1OC | ? | 16µM* | ? | 6 | ?
SMILES | DT40 TDP1 no CPT | HT1080 IDH1KD tx | HT1080NT lethal | IL1B secr inh | DT40 TDP1 CPT
Cc1ccc(C(=O)CSc2nnc(-c3ccccc3)n2-c2ccccc2)o1 | 10µM* | 7% | 13% | -6 | 11µM*
CCc1cccc(NC(=O)C2CCN(C(=O)c3cnn(-c4ccccc4)c3-n3cccc3)CC2)c1 | 15µM* | . | . | . | 21µM*
CNC[C@@H]1Oc2cc(Br)ccc2S(=O)(=O)N([C@@H](C)CO)C[C@@H]1C | 0% | 14% | 8% | 13 | -16%
COc1ccc(-c2nc(CN3CCC(C(=O)NCCCOC(C)C)CC3)c(C)o2)cc1OC | -15% | . | . | . | -2%
Cc1c(C(=O)NC(=S)N(Cc2ccccc2)c2ccccn2)cccc1[N+](=O)[O-] | -29% | 0% | 11% | 0 | ?
Cn1nc(C(=O)Nc2ccc(Br)cc2)cc1C(=O)Nc1ccc(Br)cc1 | -2% | -2% | 18% | 22 | 0%
CCn1cc(C(=O)NC(C)c2ccccc2)c(=O)c2cc(S(=O)(=O)N3CCc4ccccc4C3)ccc21 (configuration not stated) | 16µM* | . | . | . | ?
COc1cc(-c2nc(-c3ccccc3)c(-c3cc([N+](=O)[O-])ccc3C)[nH]2)cc(OC)c1OC | 16µM* | -2% | -16% | 14 | 18µM*
COc1cc2nc(N3CCOCC3)nc(NC3CCN(Cc4ccccc4)CC3)c2cc1OC | 11µM* | ? | ? | . | 16µM*
O=C(c1ccco1)N1CCN(C(=O)c2ccc(-c3cccc(C(F)(F)F)c3)o2)CC1 | 21µM* | -22% | -29% | -70* | ?
CCOC(=O)C1=CCN(S(=O)(=O)c2ccccc2C)C1c1cccc(Cl)c1 (configuration not stated) | ? | ? | -18% | 12 | ?
c1ccc(CCc2cccnc2)cc1 | 0% | 19% | 5% | -11 | 4%
COc1ccc(C(=O)Cn2c(=N)n(C)c3ccccc32)cc1 | 21µM* | ? | ? | -56* | ?
Cn1cc(SCC(=O)NCc2ccc(F)cc2)c2ccccc21 | 1% | 1% | -6% | -17 | 10%
Cc1ccccc1NC(=O)COC(=O)c1ccccc1OCC(=O)Nc1ccc(Br)cc1 | 5% | . | . | . | -4%
CCC1CN(C(=O)NCc2cccc(OC)c2)c2ccccc2O1 (configuration not stated) | 15µM* | -5% | 1% | 10 | ?
COc1ccc(C(=O)NCC(=O)N2CCN(C(=O)c3ccco3)CC2)cc1 | -18% | 2% | 9% | 21 | 8%
O=C(Nc1ccc(N2CCCC2)cc1)C(Cl)c1ccccc1 (configuration not stated) | 13µM* | -12% | -6% | 23 | 8.2µM*
COc1ccccc1NC(=O)c1ccc([N+](=O)[O-])o1 | 16µM* | ? | ? | -83* | 13µM*
CCCCCCCCCCCCCCCCN | -11% | . | . | . | 7%
